A selection: hits, their analogues and other compounds. The true share with any hit is near 9.4%.
IMPase Li cell – qHTS Assay for Identifying the Cell-Membrane Permeable IMPase Inhibitors: Potentiation with Lithium. 0.35% of 210,000 active. AID 1457, 2008. Potency, µM (titrated, usually from 59.4 µM), for the others: top-dose activity, negative = IMPase inhibition, usual class: inhibitors. CHO-M1 cells, IP1 TR-FRET (IP-One), carbachol + lithium;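 also: IP1 builds up when IMPase is blocked and the TR-FRET signal falls; potency is read from the fitted curve at half-maximal effect; plate controls were basal vehicle for no effect and high inhibitor control for full effect; nearly all actives have a fitted effect of over 50% in size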
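Lithium-sensitised IP1 accumulation assay; M1-expressing CHO cells treated 30 min at 37C with compound. Competitive antibody detection by time-resolved FRET followed a 10 min room-temperature lysis step.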
HPGD block – qHTS Assay for Inhibitors of HPGD (15-Hydroxyprostaglandin Dehydrogenase). 15-hydroxyprostaglandin dehydrogenase [NAD(+)] (Homo sapiens), P15428. purified HPGD, NADH fluorescence kinetic, PGE2 substrate. Potency, µM, for inactives: at the top dose activity change, negative = inhibition, usual class: inhibitors. 4.3% of 150,000 active. AID 894, 2007; active = well fitted inhibition curve with a large enough effect, not every such curve was filed as active; inconclusive = small, poorly fitted or top-dose-only effect, or another doubt; inactive = no such curve, though single readings can be large or run the other way; also: potency is read from the fitted curve at half-maximal effect; % is scaled to controls: 0 for no effect and ±100 for the full control effect
Target sequence (P15428 whole entry, looked up): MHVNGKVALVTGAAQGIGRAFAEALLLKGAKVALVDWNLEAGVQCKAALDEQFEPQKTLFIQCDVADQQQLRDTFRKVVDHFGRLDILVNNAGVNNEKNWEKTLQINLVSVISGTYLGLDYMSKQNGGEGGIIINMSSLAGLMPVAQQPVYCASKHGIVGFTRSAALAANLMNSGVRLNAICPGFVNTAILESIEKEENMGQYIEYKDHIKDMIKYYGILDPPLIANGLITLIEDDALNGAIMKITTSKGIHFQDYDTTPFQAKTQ
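20 nM HPGD preincubated 15 min at room temperature with compound in 50 mM Tris-HCl pH 8, 0.01% Tween 20. Started with 1 mM NAD+ and 30 uM prostaglandin E2; NADH fluorescence (360/450 nm) read 5 times over 30-s intervals, last minus first.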
HttQ103 aggreg – qHTS Multiplex Assay to Identify Dual Action Probes in a Cell Model of Huntington: Aggregate Formation (GFP). AID 1688, 2009. Potency, µM (highest dose often 46.1 µM), for the others: at the top dose activity change, negative = inhibition, hits mostly inhibitors. PC12 HttQ103-GFP aggregates, Acumen cytometry, 40 h. 1.1% of 220,000 active; also: potency is read from the fitted curve at half-maximal effect; % is scaled to controls: 0 for no effect and ±100 for the full control effect; nearly all actives have a fitted effect of over 60% in size
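Compounds (qHTS titration) were added to PC12 cells expressing an ecdysone-driven HTT exon 1 Q103–GFP fusion after induction with 100 nM tebufenozide. Aggregate formation was measured as GFP objects in cell lysates.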
IMPase inh – qHTS Assay for Identifying the Cell-Membrane Permeable IMPase Inhibitors | Inositol monophosphatase 1 (Rattus norvegicus), P97697 | CHO-M1 cells, IP1 accumulation, HTRF TR-FRET ratio | inhibition (IP1 accumulation), % at 46.1 µM | 120,000 tested, under 10 active | AID 901, 2007; active = well fitted curve in the direction sought with a large enough effect in the signal ratio, not every such curve was filed as active; inconclusive = small, poorly fitted or top-dose-only effect, or a change in a side signal; inactive = no such curve, though single readings can be large or run the other way; the % refers to the signal ratio;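 also: cells stimulated with carbachol in lithium chloride buffer; plate controls were DMSO basal wells for no effect and reference inhibitor wells for full effect; higher means more IMPase inhibition seen as more IP1 and lower FRET ratio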
Target sequence (P97697 whole entry, looked up): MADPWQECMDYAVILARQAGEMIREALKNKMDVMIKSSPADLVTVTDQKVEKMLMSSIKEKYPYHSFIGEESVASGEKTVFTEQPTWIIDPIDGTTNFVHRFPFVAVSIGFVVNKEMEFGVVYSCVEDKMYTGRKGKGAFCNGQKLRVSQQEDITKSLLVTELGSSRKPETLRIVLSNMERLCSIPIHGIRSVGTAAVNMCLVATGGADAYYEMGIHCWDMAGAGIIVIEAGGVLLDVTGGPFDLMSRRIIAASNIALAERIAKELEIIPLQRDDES
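Carbachol-driven Gq signalling in CHO-M1 cells (2000/well) generates IP1. Compounds that block IMPase raise IP1 and so reduce the FRET signal from Eu-anti-IP1 and d2-IP1 after a 10 min room-temperature lysis.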
HTT cytoprotect – qHTS Multiplex Assay to Identify Dual Action Probes in a Cell Model of Huntington: Cytoprotection (ATP); 0.14% of 230,000 active; PC12 HTT-Q103 induced, cytoprotection, ATP luminescence, 40 h; Potency, µM (doses to about 56.4 µM), for inactives: cytoprotection (ATP increase), most hits filed as activators; also: potency is read from the fitted curve at half-maximal effect; % of control where 0% means no effect; nearly all actives have a fitted effect of over 45% in size
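Huntington model: PC12 line, ecdysone-inducible HTTQ103 exon1–GFP, tebufenozide 100 nM. Test articles in a dose series. Endpoint luminescence from cellular ATP.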
ALDH1A1 inh – qHTS Assay for Inhibitors of Aldehyde Dehydrogenase 1 (ALDH1A1); Purified ALDH1A1, NADH fluorescence, propionaldehyde substrate; Aldehyde dehydrogenase 1A1 (Homo sapiens), P00352; 7.3% of 220,000 active; Potency, µM (top dose mostly 75.3 µM), inactives show at the highest dose activity, negative = inhibition, most hits filed as inhibitors; active = well fitted inhibition curve with a large enough effect, not every such curve was filed as active; inconclusive = small, poorly fitted or top-dose-only effect, or another doubt; inactive = no such curve, though single readings can be large or run the other way;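 also: potency is read from the fitted curve at half-maximal effect; plate controls were no enzyme wells and a reference inhibitor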
* marks the source's active call; other numbers are inactive results; [ ] = dose if it differs, or a comment. Unless noted, calls follow the shape of the dose curve; as a rule, active = well fitted curve in the direction sought with a large enough effect; inconclusive = small, poorly fitted or top-dose-only effect, or another doubt; inactive = no such curve, though single readings can be large; an effect the other way counts as inactive or inconclusive.

How did CCCN1Cc2cccc(C(=O)Nc3ccc(C)cc3)c2C1=O do in these assays?
IMPase Li cell: 0%[38.3 µM]; HPGD block: -13%; HttQ103 aggreg: -9%; IMPase inh: -1; HTT cytoprotect: -7%; ALDH1A1 inh: 20%

What do the screens show for `O=S(=O)(NCCOCCNS(=O)(=O)c1ccccc1)c1ccccc1`?
IMPase Li cell: -12%[38.3 µM]; HPGD block: -2%; HttQ103 aggreg: 10%; IMPase inh: -2; HTT cytoprotect: -8%; ALDH1A1 inh: 25µM*

How did Cc1nn(-c2ccccc2)c(Cl)c1C(=O)NCc1cccs1 do in these assays?
IMPase Li cell: 7%; HPGD block: 10µM*; HttQ103 aggreg: 19%; IMPase inh: -6; HTT cytoprotect: -4%[10 µM]; ALDH1A1 inh: -1%

Results for CNc1ncnc2c1ncn2[C@@H]1O[C@@H](CO)[C@H](O)[C@@H]1O ?
IMPase inh: -3; HTT cytoprotect: 12%[1.9 µM]

Results for N#CC1=C2SCC(O)(c3ccccc3)N2C(=O)CC1c1cccs1 (stereo not drawn) ?
HttQ103 aggreg: -11%; IMPase inh: inconclusive; HTT cytoprotect: 12%; ALDH1A1 inh: 0.035µM*

What do the screens show for `O=C(NCCN1CCOCC1)c1ccc(Cc2nc3ccccc3[nH]2)cc1`?
HPGD block: -11%; ALDH1A1 inh: 5%

How did COc1ccc(Oc2ccc(N/C=C3/CCCC3=O)cc2)cc1 do in these assays?
IMPase Li cell: 7%; HPGD block: -18%; HttQ103 aggreg: 17%; HTT cytoprotect: -35%[10 µM]; ALDH1A1 inh: inconclusive

How did O=C(CN1CCN(C(=O)c2c(F)cccc2F)CC1)Nc1ccccc1F do in these assays?
IMPase Li cell: 18%[38.3 µM]; HPGD block: -2%; HttQ103 aggreg: -14%; IMPase inh: -7; HTT cytoprotect: 8%; ALDH1A1 inh: 25µM*

How did COC(=O)N[C@@H](CCc1ccccc1)[C@]1(C(C)=O)CCCC1=O do in these assays?
IMPase Li cell: 18%; HPGD block: -11%; HTT cytoprotect: -51%; ALDH1A1 inh: -2%

How did CCN(CC(=O)Nc1ccccc1OC)CC(=O)Nc1ccccc1C(F)(F)F do in these assays?
IMPase Li cell: 2%; HttQ103 aggreg: -6%; HTT cytoprotect: -4%; ALDH1A1 inh: 0%

Results for CCCCCCCCCn1c2c(c(=N)c3c1CCC3)CCCC2 ?
IMPase Li cell: 29%; HttQ103 aggreg: -33%[9.22 µM]; HTT cytoprotect: -76%[10 µM]; ALDH1A1 inh: inconclusive

How did O=C(CCC1N=C2c3ccccc3N=C(SCC(=O)Nc3ccccc3F)N2C1=O)NCc1ccco1 (stereo not drawn) do in these assays?
IMPase inh: -1

What do the screens show for `O=C(Cn1c(=O)oc2ccccc21)Nc1ccc(C(=O)O)cc1`?
IMPase inh: -9

How did O=C(Nc1nnc(SCC(=O)N2CCOCC2)s1)c1ccccc1 do in these assays?
IMPase Li cell: -5%; HPGD block: 32µM*; HttQ103 aggreg: inconclusive; ALDH1A1 inh: -7%

What do the screens show for `O=C(N/N=C/c1cc2c3c(c1O)CCCN3CCC2)c1ccccc1O`?
IMPase Li cell: 14%; HPGD block: -30%; HttQ103 aggreg: 0.89µM*; ALDH1A1 inh: -4%

What do the screens show for `C/C(CC(=O)Nc1cccc2c1CCCC2)=N\NC(=O)COc1ccccc1`?
IMPase Li cell: -7%; HPGD block: -15%; HttQ103 aggreg: -2%; HTT cytoprotect: 5%[10 µM]; ALDH1A1 inh: 9.5µM*

How did Cc1ccc(C(C)C)c(OCCCn2c(=O)oc3ccc(C)cc32)c1 do in these assays?
IMPase inh: 6

What do the screens show for `CSC(=S)N/N=C/c1ccccc1`?
IMPase Li cell: 11%; HttQ103 aggreg: 13%; HTT cytoprotect: 7%[10 µM]; ALDH1A1 inh: inconclusive

Results for CCn1c(C(=O)N2CCCC(C(=O)NCCCc3ccccc3)C2)cc2sccc21 (stereo not drawn) ?
IMPase Li cell: 16%; HPGD block: -15%; HttQ103 aggreg: inconclusive; IMPase inh: 1; HTT cytoprotect: 4%[10 µM]; ALDH1A1 inh: inconclusive

Results for COc1ccccc1CN1CCSCC1 ?
IMPase Li cell: 20%[38.3 µM]; HPGD block: 5%; HttQ103 aggreg: 7%; IMPase inh: 0; HTT cytoprotect: 23%; ALDH1A1 inh: -9%

Results for CS(=O)(=O)Nc1nnc(SCC(=O)N(c2ccccc2)c2ccccc2)s1 ?
IMPase Li cell: -3%; HPGD block: -17%; HttQ103 aggreg: -10%; IMPase inh: -4; HTT cytoprotect: 16%[10 µM]; ALDH1A1 inh: 32µM*

How did CCOC(=O)C1CCCN(C(=O)c2ccc(OCC)cc2)C1 (stereo not drawn) do in these assays?
IMPase Li cell: -2%[38.3 µM]; HPGD block: 14µM*; HttQ103 aggreg: -28%; IMPase inh: -14; HTT cytoprotect: 25%; ALDH1A1 inh: -12%

Results for COc1ccc(Cl)cc1NC(=O)CSC1=Nc2ccccc2C2=NC(CCC(=O)NCc3ccco3)C(=O)N12 (stereo not drawn) ?
IMPase inh: 1

Results for C=C(C)C1Cc2c(ccc(C(=O)O)c2O)O1 (stereo not drawn) ?
IMPase Li cell: 0%; HPGD block: 0%; ALDH1A1 inh: -8%

Results for O=C(NNC(=O)c1sc2ccccc2c1Cl)Nc1ccc(Cl)cc1 ?
IMPase Li cell: -16%[38.3 µM]; HPGD block: -8%; HttQ103 aggreg: -14%; IMPase inh: -4; HTT cytoprotect: 21%; ALDH1A1 inh: 8.9µM*

Results for COc1ccccc1-n1c(SCC(=O)O)nnc1-c1ccc(S(=O)(=O)N2CCCCC2)cc1 ?
IMPase Li cell: 24%[38.3 µM]; HPGD block: inconclusive; HttQ103 aggreg: -17%; IMPase inh: 9; HTT cytoprotect: -2%; ALDH1A1 inh: 13µM*
